High-throughput results as filed in PubChem.
Pf apPOL block – Pf-apPOL DNA polymerase inhibition; AID 1794808; inhibition, % at 10 µM; Recombinant Pf-apPOL, molecular beacon fluorescence, 1.5 h; hit rate 0.25% among 210,000
mHTT-CaM PPI inh – inhibitors of human mutant huntingtin-calmodulin interaction; P42858; AlphaScreen His-mHTT/GST-CaM binding, luminescence; inhibition, % at 15 µM; hit rate 3.6% among 190,000;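 further: 0% = both proteins with DMSO and 100% = one protein alone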
Target sequence (P42858 whole entry, looked up, stated change not applied): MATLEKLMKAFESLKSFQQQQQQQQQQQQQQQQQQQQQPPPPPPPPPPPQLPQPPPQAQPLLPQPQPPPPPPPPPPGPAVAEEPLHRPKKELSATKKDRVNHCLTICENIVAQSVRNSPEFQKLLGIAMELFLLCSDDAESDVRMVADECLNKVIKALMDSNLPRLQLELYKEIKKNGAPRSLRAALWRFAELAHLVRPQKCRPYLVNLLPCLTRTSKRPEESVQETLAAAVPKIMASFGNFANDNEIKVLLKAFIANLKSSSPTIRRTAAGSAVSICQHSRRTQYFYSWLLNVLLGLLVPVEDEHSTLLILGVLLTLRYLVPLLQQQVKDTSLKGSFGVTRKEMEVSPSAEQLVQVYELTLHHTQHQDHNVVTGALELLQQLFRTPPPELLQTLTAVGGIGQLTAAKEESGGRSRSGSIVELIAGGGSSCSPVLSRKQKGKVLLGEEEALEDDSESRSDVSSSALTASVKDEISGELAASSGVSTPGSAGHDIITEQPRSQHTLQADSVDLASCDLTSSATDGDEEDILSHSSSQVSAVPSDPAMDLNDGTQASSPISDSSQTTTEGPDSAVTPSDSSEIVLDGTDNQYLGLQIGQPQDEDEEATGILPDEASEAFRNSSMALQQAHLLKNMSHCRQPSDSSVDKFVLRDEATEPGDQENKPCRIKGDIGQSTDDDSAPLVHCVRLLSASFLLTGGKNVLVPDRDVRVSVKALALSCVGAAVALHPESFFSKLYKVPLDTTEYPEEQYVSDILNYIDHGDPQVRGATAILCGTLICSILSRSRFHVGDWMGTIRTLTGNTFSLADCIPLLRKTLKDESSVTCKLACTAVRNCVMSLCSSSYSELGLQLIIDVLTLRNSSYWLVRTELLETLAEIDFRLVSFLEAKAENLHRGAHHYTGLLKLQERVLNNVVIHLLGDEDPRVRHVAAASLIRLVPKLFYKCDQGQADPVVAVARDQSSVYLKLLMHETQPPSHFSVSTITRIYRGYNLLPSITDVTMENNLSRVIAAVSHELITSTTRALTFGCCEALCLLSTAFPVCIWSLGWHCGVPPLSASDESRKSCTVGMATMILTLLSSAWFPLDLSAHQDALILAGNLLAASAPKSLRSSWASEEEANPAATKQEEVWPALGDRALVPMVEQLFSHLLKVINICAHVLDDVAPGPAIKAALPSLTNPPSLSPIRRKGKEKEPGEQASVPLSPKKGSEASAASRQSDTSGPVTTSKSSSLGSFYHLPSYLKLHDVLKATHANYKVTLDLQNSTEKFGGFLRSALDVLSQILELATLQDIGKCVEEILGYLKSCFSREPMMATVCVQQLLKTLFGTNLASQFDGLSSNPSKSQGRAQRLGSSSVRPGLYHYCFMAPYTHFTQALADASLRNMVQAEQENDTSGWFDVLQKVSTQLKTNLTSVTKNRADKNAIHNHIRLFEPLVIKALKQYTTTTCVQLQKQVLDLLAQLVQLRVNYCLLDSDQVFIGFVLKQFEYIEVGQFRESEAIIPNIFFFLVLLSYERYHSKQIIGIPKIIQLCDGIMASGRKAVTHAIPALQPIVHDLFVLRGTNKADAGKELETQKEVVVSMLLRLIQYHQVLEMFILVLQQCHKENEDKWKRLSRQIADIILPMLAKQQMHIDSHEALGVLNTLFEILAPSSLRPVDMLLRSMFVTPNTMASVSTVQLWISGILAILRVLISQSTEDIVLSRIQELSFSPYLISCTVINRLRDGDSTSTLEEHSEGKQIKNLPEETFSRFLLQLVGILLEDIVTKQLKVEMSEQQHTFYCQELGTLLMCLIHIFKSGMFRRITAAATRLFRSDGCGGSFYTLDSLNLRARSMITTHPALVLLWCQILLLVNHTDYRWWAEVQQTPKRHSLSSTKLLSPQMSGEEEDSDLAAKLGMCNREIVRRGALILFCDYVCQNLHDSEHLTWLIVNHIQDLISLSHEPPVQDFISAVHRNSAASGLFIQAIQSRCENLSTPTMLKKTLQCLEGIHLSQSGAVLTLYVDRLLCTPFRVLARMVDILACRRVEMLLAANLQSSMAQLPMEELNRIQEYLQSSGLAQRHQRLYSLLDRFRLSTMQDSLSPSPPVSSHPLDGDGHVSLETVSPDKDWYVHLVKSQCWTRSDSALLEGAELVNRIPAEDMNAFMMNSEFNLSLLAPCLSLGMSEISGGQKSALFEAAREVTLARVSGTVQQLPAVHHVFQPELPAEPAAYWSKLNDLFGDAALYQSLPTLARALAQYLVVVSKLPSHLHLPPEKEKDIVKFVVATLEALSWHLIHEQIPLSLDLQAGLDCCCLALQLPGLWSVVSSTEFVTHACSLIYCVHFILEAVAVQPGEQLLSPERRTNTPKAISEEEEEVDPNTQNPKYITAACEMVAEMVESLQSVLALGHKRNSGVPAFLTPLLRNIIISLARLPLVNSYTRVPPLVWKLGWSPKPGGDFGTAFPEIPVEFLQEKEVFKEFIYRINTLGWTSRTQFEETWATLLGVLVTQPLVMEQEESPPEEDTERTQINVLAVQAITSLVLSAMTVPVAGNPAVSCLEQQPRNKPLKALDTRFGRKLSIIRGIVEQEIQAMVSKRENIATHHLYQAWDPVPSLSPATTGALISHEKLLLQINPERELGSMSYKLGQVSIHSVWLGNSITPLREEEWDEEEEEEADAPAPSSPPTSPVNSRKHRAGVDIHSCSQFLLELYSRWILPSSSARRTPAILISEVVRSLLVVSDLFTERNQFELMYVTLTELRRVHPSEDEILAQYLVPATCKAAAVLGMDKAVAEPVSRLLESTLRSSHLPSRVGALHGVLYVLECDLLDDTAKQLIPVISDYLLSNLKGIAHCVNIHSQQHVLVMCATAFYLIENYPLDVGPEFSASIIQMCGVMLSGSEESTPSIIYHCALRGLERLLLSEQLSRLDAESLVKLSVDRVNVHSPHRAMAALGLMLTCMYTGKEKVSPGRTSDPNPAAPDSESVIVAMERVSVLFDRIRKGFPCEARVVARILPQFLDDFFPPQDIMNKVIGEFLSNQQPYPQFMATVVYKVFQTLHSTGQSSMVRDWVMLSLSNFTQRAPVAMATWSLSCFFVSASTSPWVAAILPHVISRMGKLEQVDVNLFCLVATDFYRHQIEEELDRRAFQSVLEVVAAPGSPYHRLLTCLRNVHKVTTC
* hit, by the source's call; i = inactive; . = not tested or not shown; ! = a repeat was not active. Rows were chosen to be rich in hits. Some 3.6% of all compounds tested hit in one or more screens of this group. No stated cut-off is given here; in the data, active means inhibition above about 50%; inactive means the rest.

SMILES	Pf apPOL block	mHTT-CaM PPI inh
CCc1ccccc1NC(=O)C1c2cc(OC)c(OC)cc2C(=O)N2CCc3ccccc3C12 (stereo not drawn)	-2	63*
Cc1ccc(-c2c(C#N)c(N)n3c(nc4ccccc43)c2C#N)cc1	10	-3
O=C1CC(N2CCOCC2)C(=O)N1c1cccc([N+](=O)[O-])c1 (stereo not drawn)	-11	-2
Fc1ccc(-c2n[nH]c(C3CCN(Cc4ccco4)CC3)n2)cc1	-6	5
N#CC1=C(N)OC2=C(CC/C2=C\c2ccc(F)cc2)C1c1ccc(F)cc1 (stereo not drawn)	1	77*
CCc1ccc(CNC(=O)C2CC(=O)N(CCc3ccc(OC)c(OC)c3)C2)cc1 (stereo not drawn)	-4	-3
O=C1OC(c2ccc3c(c2)OCO3)=N/C1=C\c1ccco1	0	-3
Cc1cccc(NC2=C(N3CCOCC3)C(=O)c3ccccc3C2=O)c1	-3	29
CC(C(=O)NCCc1c[nH]c2ccccc12)n1nc(-c2ccccc2)ccc1=O (stereo not drawn)	-17	2
COc1ccc(C)cc1NC(=O)C1CCN(c2cncnc2N2CCOCC2)CC1	-10	9
O=C(NCc1ccccn1)C1CCN(c2nccn3nc(-c4ccccc4)cc23)CC1	7	23
O=C1OC(c2ccccc2Br)=N/C1=C\c1cccc(Cl)c1	6	6
O=C(Nc1ccccc1F)N1CCC2(CC1)Nc1ccccc1-n1cccc12	-3	50*
COc1ccccc1/C=C1\SC(=O)N(Cc2ccc(F)cc2)C1=O	-6	-3
Cc1c(Cl)cccc1NC(=O)Cn1[nH]c2c(cnc3ccc(F)cc32)c1=O	2	58*
Cc1cccc2[nH]c(-c3ccc(NC(=O)c4ccc(N)cc4)cc3)nc12	-2	21
CN(C)c1cccc(C(=O)Nc2ccc3c(N4CCCC4)ncnc3c2)c1	3	58*
O=C(Nc1ccc(Cl)cc1)c1ccc([N+](=O)[O-])o1	-7	14
CCc1ccc(C(=O)N2CCC(n3c(-c4ccco4)nc4cccnc43)C2)cc1 (stereo not drawn)	0	76*
CC1CN(C)C(C)C/C1=N\OC(=O)COc1ccc(Cl)cc1 (stereo not drawn)	4	i
COC(=O)c1c(Br)cnn1C	.	-14
CCc1[nH]nc(-c2ccc3c(c2)OCO3)c1NC(=O)C(C)C	-2	10
CC(C)C1C(=O)N(Cc2cn(CCC3OCCO3)nn2)CCS(=O)(=O)N1Cc1ccc(-c2ccc(Cl)c(Cl)c2)cc1 (stereo not drawn)	-11	98*
CC(C)(C)C1=CC(=Cc2cc(C(C)(C)C)c(O)c(C(C)(C)C)c2)C=C(C(C)(C)C)C1=O	.	18
COCCn1cc2c3c(cccc31)CN(C(=O)Nc1cccc(F)c1)CC2	1	3
SMILES	Pf apPOL block	mHTT-CaM PPI inh
COc1ccc(C(=O)Oc2cc(C)[nH]c(=O)c2[N+](=O)[O-])cc1	2	97*
O=C(CN1CCN(c2ccc(Cl)cc2)CC1)Nc1ccc(Cl)c(C(F)(F)F)c1	-2	51*
CC(C)CC(NC(=O)c1ccco1)C(=O)O (stereo not drawn)	61*	-2
Cc1[nH]nc(Nc2ccc(I)cc2)c1[N+](=O)[O-]	5	14
CCOc1ccc(N2CC(c3nnc(NC(=O)c4ccc(C)cc4)o3)CC2=O)cc1 (stereo not drawn)	-2	60*
CCn1cc2c3c(cccc31)CN(C(=O)c1cccc(OC)c1)CC2	-2	69*
COc1ccc(-c2ccc(C=C3C(=O)OC(c4ccccc4)OC3=O)o2)c([N+](=O)[O-])c1 (stereo not drawn)	-3	3
N#CC1=C(N)SC(N)=C(C#N)C1c1ccc(O)cc1	3	7
O=C1C(Br)=C(Br)C(=O)c2ccccc21	15	100*
N#CC1=C(N)Oc2n[nH]c(C34CC5CC(CC(C5)C3)C4)c2C1c1cccs1 (stereo not drawn)	-3	55*
CCOc1ccc(N2CC(c3nnc(NC(=O)C4CC4)o3)CC2=O)cc1 (stereo not drawn)	-3	11
COc1cccc(C2c3sc(=O)[nH]c3SC3C4CCC(C4)C23)c1O (stereo not drawn)	-6	49
CC1(C)COc2ccc(NC(=O)NCc3cccc4ccccc34)cc2NC1=O	-8	-1
COc1ccc(OC)c(NC(=O)c2c(NCc3cccc(F)c3)sc3c2CCC3)c1	-16	73*
CCOC1CCCN(S(=O)(=O)c2ccc(Cl)cc2)C1 (stereo not drawn)	-4	-18
O=C(Cc1cccc(C(F)(F)F)c1)Nc1cncnc1	9	-5
CN(C)CCCNS(=O)(=O)c1ccc(F)cc1	.	-7
CCOc1ccccc1NC(=O)c1c(NCc2ccccn2)sc2c1CCCC2	-27	30
CC(=O)Nc1cccc(NC(=O)c2ccccc2[N+](=O)[O-])c1	-10	0
CCn1cnc2ccc(-c3noc(CCc4c[nH]c5ccccc45)n3)cc21	-3	100*
CCc1nc2c(NC(=O)c3cc(F)cc(F)c3)cccn2n1	-3	-6
O=[N+]([O-])c1ccc(SC2=NCCS2)c([N+](=O)[O-])c1	-1	.
COc1ccc(OC)c(NC(=O)c2cc(S(=O)(=O)NCc3ccccc3)ccc2F)c1	-8	13
Cc1noc(-c2nn(C)c3c2CN(S(=O)(=O)c2ccc(CC(C)C)cc2)CC3)n1	-3	-2
COc1ccc(C2SCC3C(=O)N(c4ccccc4)C(=S)N32)cc1O (stereo not drawn)	-5	100*
SMILES	Pf apPOL block	mHTT-CaM PPI inh
Cn1c(=O)c(C(=O)NCc2ccc(Cl)cc2)nc2cccnc21	-1	5
O=C(Nc1ccc(Nc2ccccc2)cc1)C1CC1c1ccccc1 (stereo not drawn)	-11	88*
COc1ccc(NC(=O)CN2C(=O)C(c3ccc(C)cc3)=NC23CCCCC3)cc1	-9	-1
COc1ccc(OC)c(NC(=O)C2CCc3sc(C(=O)N4CCCC4)cc3C2)c1 (stereo not drawn)	1	27
COc1cccc(NC2=C(N3CCCC3)C(=O)c3ccccc3C2=O)c1	0	100*
Cc1ccc(Cl)cc1N1CCN(c2ncnc3c2nc2n3CCCC2)CC1	1	99*
CC1CCCC2(C1)OCC(C(=O)NC1CC1)N2C(=O)c1ccccc1F (stereo not drawn)	1	-1
CCc1nnc(NC(=O)c2nnn(-c3cccc(C(F)(F)F)c3)c2C)s1	2	0
O=C(O)[C@H](O)Cc1ccc(O)c(O)c1	22	.
O=C(c1cncc(Br)c1)N1CCCC(c2nnc(-c3ccccc3)o2)C1 (stereo not drawn)	-7	0
O=C1OC(c2ccc(Cl)cc2Cl)=N/C1=C\c1cccs1	-1	6
CCCCSc1nnc2n(C)c(=O)c3sccc3n12	-1	-2
COc1ccc(Nc2nc(N)nc(CN3CCN(c4ccccc4)CC3)n2)cc1	-4	54*
CCSc1nnc2c(n1)OC(c1cc3c(cc1[N+](=O)[O-])OCO3)Nc1ccccc1-2 (stereo not drawn)	2	53*
CC1=C(C(=O)Nc2ccccn2)C(c2ccc(OCc3ccccc3)cc2)n2nnnc2N1 (stereo not drawn)	6	46
Cc1nc2ccccn2c1-c1csc(Nc2ccc(N)cc2)n1	1	63*
CC(=O)Nc1nc2ccc(Br)cc2s1	0	-3
